# Source: PubChem (National Center for Advancing Translational Sciences (NCATS))
# In the library only some 7.2% were active in any assay of this set; here they are far more common.
# MARV entry inh = qHTS for inhibitors of binding or entry into cells for Marburg Virus | Potency, µM (doses to about 37.8 µM), without a hit: top-dose activity change, negative = inhibition, most hits filed as inhibitors | AID 540276, 2011 | Marburg virus pseudotyped entry inhibition, cell reporter | 1.8% of 300,000 active; calls by dose curve; tested in HEK293 cells
# Lassa entry inh = qHTS for Inhibitors of binding or entry into cells for Lassa Virus. Lassa virus pseudotype entry inhibition, cell reporter. AID 540256, 2011. 1.2% of 300,000 active. Potency, µM (top dose mostly 37.9 µM), inactives show top-dose activity change, negative = inhibition, most hits filed as inhibitors; calls by dose curve; tested in HEK293 cells; further: nearly all actives have a fitted effect of over 50% in size
# RE007 growth inh = qHTS Assay for Inhibitors of the HIV-1 protein Vpr; AID 651644, 2012; S. pombe RE007 Vpr strain, BacTiter-Glo ATP luminescence, 24 h; 0.21% of 360,000 active; Potency, µM (doses to about 92.2 µM), inactives show top-dose activity change, negative = less growth, hits mostly inhibitors; active means well fitted falling curve with a large enough effect; inconclusive means small, poorly fitted or top-dose-only effect; inactive means no such curve, though single readings can be large or run the other way; further: nearly all actives have a fitted effect of over 50% in size
#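 Fission yeast RE007 carrying one integrated HIV-1 vpr copy, seeded at OD 0.01 in PMG+AL medium with 23 nL pinned compound. Grown 24 h at 30 degrees; viability read by BacTiter-Glo luminescence after 5 min.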
# HCV inhibitor = qHTS Assay for Inhibitors of Hepatitis C Virus (HCV); 3.4% of 340,000 active; Huh7.5.1 HCVcc-Cre infection, luciferase reporter, 44 h; AID 651820, 2012; Potency, µM (series often up to 41.8 µM), without a hit: top-dose activity change, negative = inhibition, actives largely listed as inhibitors
#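 Seed cells (1,000/well) for 4 h; treat with compound and infect with HCVcc-Cre, moi about 0.5. Incubate 44 h, then detect luciferase activity.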
# Sm TGR inh = qHTS Assay for the Inhibitors of Schistosoma Mansoni Peroxiredoxins | Schistosoma mansoni thioredoxin glutathione reductase (TGR), Q962Y6 | purified TGR, DTNB reduction, TNB absorbance 405 nm | Potency, µM (highest dose often 114 µM), for inactives: at the top dose activity change, negative = inhibition, most hits filed as inhibitors | 3% of 360,000 active | AID 485364, 2010; further: nearly all actives have a fitted effect of over 60% in size
#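 Kinetic colorimetric format: TGR-catalysed, NADPH-driven DTNB reduction monitored via TNB absorbance. Enzyme dispensed at 20 nM; compound exposure 15 min at room temperature before reaction start.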
# FMDV inh = High Throughput Screening for Foot and Mouth Disease Virus Antivirals; Potency, µM (series often up to 57.9 µM), for the others: top-dose activity change, negative = inhibition, most hits filed as inhibitors; 1.2% of 410,000 active; FMDV antiviral cell-based qHTS; calls by dose curve; tested in HEK293T cells; further: read-out not given here; nearly all actives have a fitted effect of over 45% in size
# Numbers without * were called inactive; ? = inconclusive; · = no result shown; ! = a repeat was not active; [ ] = remark or other dose. Unless noted, the call rests on the fitted dose curve; in most records, active means well fitted curve in the direction sought with a large enough effect; inconclusive means small, poorly fitted or top-dose-only effect, or another doubt; inactive means no such curve, though single readings can be large; an effect the other way counts as inactive or inconclusive. On the % scale 0 is the no-effect control and ±100 the full control effect; potency means the concentration at half of the fitted maximal effect.
SMILES,MARV entry inh,Lassa entry inh,RE007 growth inh,HCV inhibitor,Sm TGR inh,FMDV inh
Cc1ccccc1OCC(O)CN1CCN(CC(O)COc2ccccc2C)C(C)C1 (configuration not stated),?,?,-4.5%,-15.9%,0.5%,-23.5%
COc1ccc(CCNC(=O)CS(=O)Cc2nc(-c3ccc(C)cc3)oc2C)cc1OC (configuration not stated),12.8%[46.1 µM],?,2.1%,-25.2%,?,-9.9%
O=C(/C=C/c1ccco1)Nc1ccccc1C(=O)O,?,?,-9.9%,13.5%,17.8µM*,-36.6%
O=C(Nc1ncc(S(=O)(=O)c2ccc([N+](=O)[O-])cc2)s1)c1ccc2ccccc2c1,-17.5%,8.1%,-6.8%,-25.2%,-1.6%,?
COc1ccc(S(=O)(=O)Nc2ccc3ccccc3c2)cc1C,?,-3.5%,-10.7%,11.2µM*,2.0%,22.5%
Fc1ccc(N2CCN(c3ncnc4c3nc3n4CCCC3)CC2)cc1,3.0%[46.1 µM],4.8%[46.1 µM],·,·,?,1.78µM*
COCCCNC(=O)c1ccc(Cn2c(SCc3cccc(C)c3)nc3cccnc32)cc1,·,10.8%[46.1 µM],·,·,-1.1%,3.6%
CCn1c(SCC(=O)Nc2cc3oc4ccccc4c3cc2OC)nnc1-c1cccs1,?,?,1.0%,10µM*,-12.9%,·
O=C(NCc1ccccc1)/C(=C/c1ccc(OC(F)F)cc1)c1ccccc1,0.1%,-9.1%,-10.0%,22.4µM*,-5.8%,-6.7%
COc1ccc(CCn2c(SCC(=O)Nc3cc(C)on3)nc3ccccc3c2=O)cc1OC,10.4%,3.4%,3.3%,14.2%,-34.4%,?
Cc1ccc(Nc2nc(C)cc(C)n2)c(C(=O)O)c1,·,10.1%[46.1 µM],·,·,16.8%,0.0%
COc1ccc(F)cc1C(=O)C1CCCN(Cc2c[nH]c3ccccc23)C1 (configuration not stated),·,·,-5.0%,-22.9%,-31.7%,-24.8%
COc1cc2c3cc1Oc1cc(ccc1O)C[C@@H]1c4c(cc(OC)c(O)c4Oc4ccc(cc4)C[C@H]3N(C)CC2)CCN1C,1.84µM*,?,5.2%[18.4 µM],7.94µM*!,-16.2%,-26.2%
O=C(CSc1nnc(CNC(=O)c2c(F)cccc2F)o1)c1ccc(Cl)cc1,·,·,8.0%,·,·,-6.1%
COc1ccc(C2c3ccc4ccccc4c3Oc3ncn(CCCO)c(=N)c32)cc1OC (configuration not stated),?,?,-8.8%,12.6µM*,7.9%,-20.7%
COc1ccc(CNC(=O)CCS(=O)(=O)c2ccc3c(c2)NC(=O)CS3)cc1,·,·,1.1%,12.8%,12.6µM*,-16.3%
CCCNC(=O)OC[C@H]1O[C@H](CCON=Cc2ccc(C(=O)N3[C@H](C(=O)OC)CC[C@H](C)[C@@H]3c3ccc(C)cc3)cc2)C=C[C@H]1Oc1ccc(OC)cc1,-28.4%[14.2 µM],-24.1%[14.3 µM],·,·,·,·
CC(C)c1cc(=O)oc2c3c4c(cc12)CCCN4CCC3,?,?,-17.2%,?,44.7µM*,·
N=c1c(C(=O)NCCc2ccccc2)cc2c(=O)n3ccccc3nc2n1CCCN1CCOCC1,7.08µM*,?,-16.1%,?,-5.6%,-3.5%
COc1cc(O)cc(O)c1C(=O)/C=C/c1ccccc1,·,·,?,?,?,-21.6%
CCCCC(=O)NC(c1ccccc1)c1ccc2cccnc2c1O (configuration not stated),?,?,?,2.82µM*,-17.1%,-4.1%
COc1cccc(-n2c(-c3cccc(F)c3)nc3c(cnn3-c3ccc(C)cc3)c2=O)c1,?,-2.2%[46.1 µM],·,·,10.4%,-23.1%
CC(C)c1onc(-c2c(Cl)cccc2Cl)c1COc1ccc(/C=C/c2cccc(C(=O)O)c2)c(Cl)c1,·,·,·,·,·,-17.8%
Cc1cc(OCc2cc(C(=O)NCCN3CCCCC3CO)no2)cc(C)c1Cl (configuration not stated),?,?,0.8%,8.91µM*,5.1%,-19.3%
Cc1cc(C)cc(N=Cc2ccc([N+](=O)[O-])s2)c1,?,?,39.8µM*,?,?,0.0%
SMILES,MARV entry inh,Lassa entry inh,RE007 growth inh,HCV inhibitor,Sm TGR inh,FMDV inh
COc1cccc(/C=N\n2c(C)nnc2C)c1OC,?,-2.5%,-2.8%,10.9%,0.0%,-1.1%
CCN(c1ccccc1)S(=O)(=O)c1ccc(Cl)c(C(=O)NCCc2ccc(OC)cc2)c1,?,?,-0.9%,-27.7%,4.2%,0.0%
COc1ccc(NC(=O)Nc2nnc(-c3ccncc3)s2)cc1,?,-25.7%[46.1 µM],-2.9%,-13.4%,-0.9%,?
CN(C(=O)COC(=O)c1nc(Cl)c(Cl)c(Cl)c1Cl)C1CCS(=O)(=O)C1 (configuration not stated),?,5.62µM*,-7.0%,10µM*,35.5µM*,15.8µM*
CCOc1ccc(-c2c(C)n(-c3ccc(OCC)cc3)c3[n+]2CCCCC3)cc1,?,?,-4.5%,2.51µM*,?,?
COc1ccc(OC)c(CCNC(=O)c2ccc3c(c2)N(Cc2ccc(C)cc2)CCS3)c1,-2.9%[46.1 µM],22.1%[46.1 µM],·,·,-8.3%,-13.1%
COc1ccc(CNC(=O)c2ccc(Cn3cc(Br)cn3)o2)cc1,·,·,23.9%,-13.8%,?,-0.5%
CC(=O)c1sc(NC(=O)c2ccc(Cn3cc(Br)cn3)o2)nc1C,5.8%,2.6%,-8.5%,8.1%,50.1µM*,7.3%
COc1cc(=O)n2c(c1C(=O)N(C)Cc1cscn1)CCN(Cc1c(C)[nH]c3ccccc13)CC2,·,·,·,·,·,-5.9%
COc1ccccc1CNC(=O)COC(=O)CNS(=O)(=O)c1ccc(C)cc1,-8.5%,6.6%,24.1%,7.0%,35.5µM*,-8.6%
CC(=O)C[C@@H]1OC[C@H](Cc2ccccc2)N1S(=O)(=O)c1ccc(C)cc1,·,·,-23.3%,·,·,7.5%
CCSc1ccccc1C(=O)N1CCCC1,-3.4%,0.0%,4.4%,0.1%,0.3%,3.8%
CN(C)S(=O)(=O)c1cccc(NC(=S)Nc2ccc(Cl)cc2Cl)c1,2.0%,-10.3%,-1.3%,14.8%,8.91µM*,?
CC(=S)c1c(C)cc2cc(C)ccn12,?,?,3.2%,-0.1%,17.8µM*,-3.8%
CCCCCN1C(=O)c2cc(OC)ccc2[C@@]2(C(=O)OCC)Cc3cc(Cl)ccc3[C@@H]12,·,·,?,·,·,7.94µM*
COc1ccc(NC(=S)N(CCC(C)C)C2CCN(C(C)C)CC2)cc1Cl,?,?,-16.7%,3.98µM*,-20.4%,-23.3%
CCOC(=O)c1ccc(NC(=O)CN(Cc2ccc(C)cc2)S(=O)(=O)c2ccc(C)cc2)cc1,·,?,·,·,15.4%,-24.2%
COCCCNC(=O)CS(=O)Cc1nc(-c2ccccc2C)oc1C (configuration not stated),·,·,-4.3%,-5.5%,39.8µM*,-20.4%
C=CCn1c(=O)[nH]c2cc(C(=O)N3CCN(c4cccc(Cl)c4)CC3)ccc2c1=O,?,-23.2%,-2.0%,-29.9%,10.0%,28.2µM*
O=C(Cc1c[nH]c2ccccc12)N/N=C/c1ccccc1O,·,·,13.9%,?,-1.3%,78.7%
COCCn1c(=O)c(C)nc2cnc(Oc3ccccc3)nc21,·,·,·,·,·,-17.3%
Cc1ccc(-n2c(=O)c3c4c(sc3n(CC(=O)Nc3cccc(Cl)c3)c2=O)CCCCC4)cc1C,?,12.4%[46.1 µM],·,·,-1.8%,-10.6%
